# Assays:
# Conditions in all cases: concentration: 1 μM, replicates: in singlicate; n = 1
# [1] = system: HPK1
# [2] = system: HUNK
# [3] = system: ICK
# [4] = system: IGF1R
# [5] = system: T1, IKK-alpha
# T1 construct: gene CHUK
# [6] = system: T2, IKK-beta
# T2 construct: gene IKBKB
# [7] = system: T3, IKK-epsilon
# T3 construct: gene IKBKE
# [8] = system: INSRR
# [9] = system: INSR
# [10] = system: IRAK1
# [11] = system: IRAK3
# [12] = system: IRAK4
# [13] = system: ITK
# [14] = system: JAK1(JH1domain-catalytic)
# [15] = system: JAK1(JH2domain-pseudokinase)
# [16] = system: JAK2(JH1domain-catalytic)
# [17] = system: JAK3(JH1domain-catalytic)
# [18] = system: T4, JNK1
# T4 construct: gene MAPK8
# [19] = system: T5, JNK2
# T5 construct: gene MAPK9
# [20] = system: T6, JNK3
# T6 construct: gene MAPK10
# 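Note: KINOMEscan kinase panel screen.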
Compound,%Inh [1],%Inh [2],%Inh [3],%Inh [4],%Inh [5],%Inh [6],%Inh [7],%Inh [8],%Inh [9],%Inh [10],%Inh [11],%Inh [12],%Inh [13],%Inh [14],%Inh [15],%Inh [16],%Inh [17],%Inh [18],%Inh [19],%Inh [20]
Cl.Oc1cccc(Nc2ccnc3cc(-c4ccncc4)ccc23)c1 [GW494601],37%,11%,0%,13%,23%,0%,20%,0%,0%,22%,57%,1%,0%,65%,0%,50%,18%,14%,37%,21%
c1ccc(-c2n[nH]cc2-c2ccnc3ccccc23)nc1 [GW271431],27%,4%,0%,12%,0%,0%,22%,1%,6%,6%,0%,6%,14%,10%,0%,3%,0%,17%,33%,12%
O=C(Nc1n[nH]c2cc(-c3cccc(F)c3)ccc12)C1CC1 [SB-735464],0%,0%,34%,0%,25%,37%,14%,2%,9%,10%,0%,17%,0%,12%,23%,7%,0%,23%,12%,17%
CC(C)Oc1ccc2c(-c3ccnc(Nc4ccc(N5CCN(C)CC5)cc4)n3)cnn2n1 [GW696155],54%,0%,49%,0%,100%,100%,54%,0%,21%,99.9%,94.2%,60%,0%,48%,93.5%,99.4%,100%,100%,99.7%,99.9%
Nc1nccc(-c2c(-c3ccc(F)cc3)ncn2C2CCN(CC(F)(F)F)CC2)n1 [SB-236560],48%,0%,63%,0%,7%,0%,54%,21%,0%,29%,0%,0%,0%,0%,0%,0%,29%,63%,91.3%,89%
Fc1ccc(-c2nn3c(OCC(F)(F)F)cccc3c2-c2ccncc2)cc1 [GW514784],6%,31%,0%,0%,0%,0%,22%,0%,0%,19%,0%,0%,9%,24%,14%,4%,0%,97.6%,99.9%,99.9%
COc1cc2c(cc1OCCN1CCN(C)CC1)ncc1c3ccc(C#N)cc3[nH]c21,11%,0%,10%,0%,44%,29%,70%,0%,0%,97.2%,84%,100%,38%,0%,60%,52%,93.4%,19%,0%,0%
CSc1ccc(-c2cc3ncnc(SCC(=O)O)c3s2)cc1,0%,0%,0%,2%,6%,0%,0%,11%,0%,28%,0%,9%,0%,1%,0%,0%,0%,5%,10%,0%
CC(=O)Nc1ccc(COc2ccc(Nc3ccnc4cc(-c5ccccn5)ccc34)cc2)cc1.Cl [GW440148],10%,22%,0%,0%,0%,4%,21%,0%,12%,0%,6%,0%,0%,22%,0%,18%,0%,0%,17%,9%
COCCNC(=O)c1ccc(-c2cc(C(=O)NC3CC3)cc(F)c2C)cc1 [GW868318],4%,7%,40%,3%,36%,29%,4%,19%,10%,37%,23%,13%,8%,0%,16%,44%,0%,38%,49%,19%

# Source: paper PMC5540273 (PLoS ONE, 2017)
